Measurements: publication PMC5540273 (PLoS ONE, 2017)

How the values were obtained:
Conditions in all cases: concentration: 1 μM, replicates: in singlicate; n = 1
[1] = tested on: T1, RSK1(Kin.Dom.2-C-terminal)
T1 construct: gene RPS6KA1

[2] = tested on: T2, RSK2(Kin.Dom.1-N-terminal)
T2 construct: gene RPS6KA3

[3] = tested on: T3, RSK2(Kin.Dom.2-C-terminal)
T3 construct: gene RPS6KA3

[4] = tested on: T4, RSK3(Kin.Dom.1-N-terminal)
T4 construct: gene RPS6KA2

[5] = tested on: T5, RSK3(Kin.Dom.2-C-terminal)
T5 construct: gene RPS6KA2

[6] = tested on: T6, RSK4(Kin.Dom.1-N-terminal)
T6 construct: gene RPS6KA6

[7] = tested on: T7, RSK4(Kin.Dom.2-C-terminal)
T7 construct: gene RPS6KA6

[8] = tested on: S6K1
[9] = tested on: SBK1
[10] = tested on: SGK2
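Note: KINOMEscan kinase panel screen.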

COc1cc2ncnc(Nc3cccc(Br)c3)c2cc1OC.Cl [GI230329]
%Inh [1]: 11% | %Inh [2]: 11% | %Inh [3]: 5% | %Inh [4]: 0% | %Inh [5]: 0% | %Inh [6]: 0% | %Inh [7]: 15% | %Inh [8]: 0% | %Inh [9]: 16% | %Inh [10]: 2%

COC(=O)c1cccc(NC(=O)NC2CCN(c3ccnc(Nc4ccc(OC)cc4)n3)C2)c1 (centres unmarked) [GSK1379746]
%Inh [1]: 0% | %Inh [2]: 0% | %Inh [3]: 0% | %Inh [4]: 0% | %Inh [5]: 0% | %Inh [6]: 0% | %Inh [7]: 0% | %Inh [8]: 14% | %Inh [9]: 0% | %Inh [10]: 0%

CNc1nc(-c2ccc3c(N)n[nH]c3c2)cc(N2C[C@@H](C(=O)Nc3ccccc3)CC[C@H]2C)n1 [GSK2298859]
%Inh [1]: 0% | %Inh [2]: 0% | %Inh [3]: 0% | %Inh [4]: 7% | %Inh [5]: 3% | %Inh [6]: 0% | %Inh [7]: 23% | %Inh [8]: 0% | %Inh [9]: 4% | %Inh [10]: 0%

COc1ccc(Nc2nccc(N3CCC(NC(=O)C(C)c4ccc(Cl)cc4)CC3)n2)cc1 (centres unmarked) [GSK1379812]
%Inh [1]: 0% | %Inh [2]: 21% | %Inh [3]: 99.4% | %Inh [4]: 5% | %Inh [5]: 3% | %Inh [6]: 0% | %Inh [7]: 0% | %Inh [8]: 0% | %Inh [9]: 6% | %Inh [10]: 0%

O=C(Nc1n[nH]c2nc(-c3cccs3)c(Br)cc12)C1CCCC1 [SB-743341]
%Inh [1]: 0% | %Inh [2]: 15% | %Inh [3]: 0% | %Inh [4]: 0% | %Inh [5]: 0% | %Inh [6]: 26% | %Inh [7]: 0% | %Inh [8]: 2% | %Inh [9]: 0% | %Inh [10]: 0%
